The text below walks through data of PubChem BioAssay (EPA / NIEHS).

Read-out in assay [1]: Vascular cell adhesion molecule 1 (VCAM1), VCAM1 (gene 7412)
In words: BSK_4H_VCAM1: BioMAP Diversity Plus: 4H Assay for Vascular cell adhesion molecule 1 (VCAM1) Biomarker Activity (AID 2283033).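 As to outcome: cell-surface VCAM-1 protein measured by ELISA.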 The settings on record: primary human endothelial cells (HUVEC); actives raise or lower the signal. The method, boiled down: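 Endpoint derived from bidirectional fitting against DMSO controls of VCAM-1 ELISA signal in umbilical vein endothelial cells sampled at 24 h following treatment.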

Read-out in assay [2]: Interferon-gamma inducible Protein 10 (IP10), CXCL10 (gene 3627)
In words: BSK_BE3C_IP10: BioMAP Diversity Plus: BE3C Assay for Interferon-gamma inducible Protein 10 (IP10) Biomarker Activity (AID 2283034). Particulars: primary human bronchial epithelial cells; actives raise or lower the signal. The gist of the method:
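Using primary human bronchial epithelial cultures, the assay captures IP-10 by ELISA one day (24 h) after exposure. Parallel SRB staining of total protein flags overt cytotoxicity. Fits run bidirectionally relative to DMSO.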

Read-out in assay [3]: Monokine induced gamma interferon (MIG), CXCL9 (gene 4283)
As to the kind of experiment: BSK_BE3C_MIG: BioMAP Diversity Plus: BE3C Assay for Monokine induced gamma interferon (MIG) Biomarker Activity (AID 2283035). Particulars: primary human bronchial epithelial cells; actives raise or lower the signal. The method, boiled down: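 ELISA read-out of MIG in human lung bronchial epithelial primary cultures, 24 h post-dosing. Bidirectional curve fit vs DMSO baseline.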

Read-out in assay [4]: Transforming growth factor beta 1 (TGFb1), TGFB1 (gene 7040)
As to the kind of experiment: BSK_BE3C_TGFb1: BioMAP Diversity Plus: BE3C Assay for Transforming growth factor beta 1 (TGFb1) Biomarker Activity (AID 2283036;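 as to outcome: TGF-b1 protein level measured by ELISA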). Particulars: primary human bronchial epithelial cells; actives raise or lower the signal. The gist of the method:
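In this human primary bronchial epithelial system, an ELISA quantified TGF-b1 one day after dosing. Endpoint changes in either direction were fitted relative to DMSO.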

Read-out in assay [5]: Plasminogen activator inhibitor-1 (PAI1), SERPINE1 (gene 5054)
As to the kind of experiment: BSK_BE3C_PAI1: BioMAP Diversity Plus: BE3C Assay for Plasminogen activator inhibitor-1 (PAI1) Biomarker Activity (AID 2283037). The settings on record: primary human bronchial epithelial cells; actives raise or lower the signal. The method, boiled down:
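PAI-1 biomarker levels in treated human bronchial epithelial cells are determined by ELISA at 24 h. Both increases and decreases relative to DMSO are fitted.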

Read-out in assay [6]: urokinase plasminogen activator (uPA), PLAU (gene 5328)
As to the kind of experiment: BSK_BE3C_uPA: BioMAP Diversity Plus: BE3C Assay for urokinase plasminogen activator (uPA) Biomarker Activity (AID 2283038).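 As to outcome: uPA protein level quantified by ELISA in cell cultures; uPA read one day after compound addition.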 The settings on record: primary human bronchial epithelial cells; actives raise or lower the signal. The gist of the method:
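Measured by ELISA: uPA from human primary bronchial epithelial cells 24 h after chemical treatment. Values derive from bidirectional curve fitting with DMSO serving as negative control. Total protein by SRB staining in parallel wells flagged overt cytotoxicity.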

Read-out in assay [7]: Urokinase-type plasminogen activator receptor (uPAR), PLAUR (gene 5329)
As to the kind of experiment: BSK_BE3C_uPAR: BioMAP Diversity Plus: BE3C Assay for Urokinase-type plasminogen activator receptor (uPAR) Biomarker Activity (AID 2283039).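 As to outcome: uPAR protein level measured by ELISA on the cells; cells exposed to compound for one day before measurement.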 Particulars: primary human bronchial epithelial cells; actives raise or lower the signal. The gist of the method: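 A uPAR ELISA serves as the readout, taken 24 h after treating primary human bronchial epithelial cells. Responses in either direction are fitted against DMSO, which defines baseline activity.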

Read-out in assay [8]: Interleukin-6 (IL6), IL6 (gene 3569)
As to the kind of experiment: BSK_CASM3C_IL6: BioMAP Diversity Plus: CASM3C Assay for Interleukin-6 (IL6) Biomarker Activity for (AID 2283040). Particulars: primary human coronary artery smooth muscle cells; actives raise or lower the signal.

Read-out in assay [9]: Tissue plasminogen activator (tPA), PLAT (gene 5327)
As to the kind of experiment: BSK_BE3C_tPA: BioMAP Diversity Plus: BE3C Assay for Tissue plasminogen activator (tPA) Biomarker Activity (AID 2283041).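 As to outcome: tPA level quantified by ELISA one day after compound addition.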 Particulars: primary human bronchial epithelial cells; actives raise or lower the signal. The gist of the method:
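Bidirectional curve fitting relative to DMSO defined activity, with tPA detected by ELISA in chemically treated human bronchial epithelial primary cells at 24 hours.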

Read-out in assay [10]: Interleukin-8 (IL8), CXCL8 (gene 3576)
As to the kind of experiment: BSK_CASM3C_IL8: BioMAP Diversity Plus: CASM3C Assay for Interleukin-8 (IL8) Biomarker Activity (AID 2283042).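 Also: IL-8 protein level quantified by ELISA.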 The settings on record: primary human coronary artery smooth muscle cells; actives raise or lower the signal.

Structures are written as SMILES. Active and inactive are the calls of the source. The calls were made as follows: active = hit-call score of the fitted dose curve at least 0.9, where 1 is the maximum; inactive = score below 0.9.

Take `CC[C@H]1OC(=O)[C@H](C)[C@@H](O[C@H]2C[C@@](C)(OC)[C@@H](O)[C@H](C)O2)[C@H](C)[C@@H](O[C@@H]2O[C@H](C)C[C@H](N(C)C)[C@H]2O)[C@](C)(O)C[C@@H](C)C(=O)[C@H](C)[C@@H](O)[C@]1(C)O`: the result in assay [1], in assay [2], in assay [3], in assay [4], in assay [5] and in assay [6] was inactive. For the same compound, the result in [7], in assay [8], in assay [9] and in assay [10] was inactive.
`CC(C)CCO`: the outcome in assay [1], in [2], in [3], in [4], in assay [5] and in assay [6] was inactive. Besides, the outcome in assay [7], in [8], in assay [9] and in assay [10] was inactive.
In the case of `CCOCCOCCOCCO`, the result in assay [1], in assay [2], in assay [3], in assay [4], in assay [5] and in assay [6] was inactive. Also, the outcome in assay [7], in assay [8], in assay [9] and in assay [10] was inactive.
In the case of `CCCCCCCCO`, the result in [1], in assay [2], in [3], in assay [4], in [5] and in assay [6] was inactive. The outcome in [7], in assay [8], in assay [9] and in [10] was inactive.
A word on the AC50: it is the concentration giving half of the maximal activity seen. With `O=C(OC[C@H]1O[C@@H](OC(=O)c2cc(O)c(O)c(OC(=O)c3cc(O)c(O)c(O)c3)c2)[C@H](OC(=O)c2cc(O)c(O)c(OC(=O)c3cc(O)c(O)c(O)c3)c2)[C@@H](OC(=O)c2cc(O)c(O)c(OC(=O)c3cc(O)c(O)c(O)c3)c2)[C@@H]1OC(=O)c1cc(O)c(O)c(OC(=O)c2cc(O)c(O)c(O)c2)c1)c1cc(O)c(O)c(OC(=O)c2cc(O)c(O)c(O)c2)c1`, the AC50 is 9.44 µM (active) in assay [1]; 9.85 µM (active) in assay [2]; 10.2 µM (active) in assay [3]; 9.35 µM (active) in assay [4]; 1.87 µM (active) in assay [6]; 4.13 µM (active) in assay [7]. Moreover, in [9], the AC50 is 1.45 µM (active). In addition, the outcome in assay [5], in assay [8] and in assay [10] was inactive.
Turning to `CC[C@H]1CC[C@H](NCc2cc3c(cc2OC)[C@H]2C[C@H]2C(=O)N3C)[C@H](c2ccccc2)N1`, the result in assay [1], in assay [2], in assay [3], in [4], in assay [5] and in assay [6] was inactive. The outcome in [7], in assay [8], in assay [9] and in assay [10] was inactive.
On to `O=C(O)CCN(C1(C(=O)NO)CCCC1)S(=O)(=O)c1ccc(Oc2ccc(F)cc2)cc1`, for which the result in [1], in assay [2], in assay [3], in assay [4], in assay [5] and in [6] was inactive. For the same compound, the outcome in assay [7], in [8], in assay [9] and in [10] was inactive.
As for `O=C(NS(=O)(=O)/C=C/c1ccccc1)c1ccc(F)cc1Cl`, the result in assay [1], in [2], in [3], in assay [4], in assay [5] and in assay [6] was inactive. In addition, the result in [7], in assay [8], in assay [9] and in assay [10] was inactive.
On to `Cn1c(=O)c2c(ncn2C)n(C)c1=O`, for which the result in [1], in assay [2], in assay [3], in assay [4], in assay [5] and in assay [6] was inactive. The result in assay [7], in assay [8], in assay [9] and in assay [10] was inactive.
Take `CC(C)=CCCC(C)CCO` (stereo not given): the result in [1], in [2], in assay [3], in assay [4], in assay [5] and in assay [6] was inactive. In addition, the outcome in [7], in assay [8], in [9] and in [10] was inactive.
For the compound `C=CCCCCCCCCC(=O)O`, the outcome in assay [1], in assay [2], in [3], in [4], in assay [5] and in assay [6] was inactive. For the same compound, the outcome in assay [7], in [8], in assay [9] and in [10] was inactive.
`COC(=O)CC(=O)OC`: the result in assay [1], in assay [2], in assay [3], in assay [4], in assay [5] and in [6] was inactive. Moreover, the outcome in [7], in assay [8], in [9] and in [10] was inactive.
In the case of `COc1ccc(/C=C/S(=O)(=O)NC(=O)c2ccc(C)cc2Cl)cc1`, the outcome in assay [1], in assay [2], in [3], in [4], in assay [5] and in assay [6] was inactive. Besides, the result in [7], in [8], in [9] and in [10] was inactive.
With `Cc1ccc(O)cc1`, the result in [1], in assay [2], in assay [3], in [4], in assay [5] and in [6] was inactive. For the same compound, the outcome in assay [7], in assay [8], in assay [9] and in assay [10] was inactive.
As to `CCc1cc(SCc2sc(-c3ccc(C(F)(F)F)cc3)nc2CN2CCN(c3ccc(OC)cc3)CC2)ccc1OCC(=O)O`, the AC50 was 10 µM (active) in assay [1]; 3.2 µM (active) in assay [2]; 5.52 µM (active) in assay [3]; 5.17 µM (active) in assay [4]; 3.07 µM (active) in assay [5]; 5.31 µM (active) in assay [6]. Further, the AC50 was 5.38 µM (active) in assay [7], 20 µM (active) in [8], 5.23 µM (active) in assay [9] and 34.1 µM (active) in [10].
With `C1N2CN3CN1CN(C2)C3`, the result in assay [1], in [2], in assay [3], in assay [4], in assay [5] and in [6] was inactive. Further, the result in [7], in assay [8], in assay [9] and in assay [10] was inactive.
In the case of `O=C(O)CC(O)C(=O)O` (stereo not given), the result in assay [1], in assay [2], in assay [3], in [4], in [5] and in assay [6] was inactive. For the same compound, the outcome in assay [7], in [8], in assay [9] and in assay [10] was inactive.
With `COc1cccc(-c2ccc(/C=C\CN3CCCCCC3)cc2Cl)c1`, the AC50 in assay [1] is 28.4 µM (active); in assay [2] it was 27.9 µM (active); in [3], 32.7 µM (active); in assay [4] it was 25.8 µM (active); in [6], 23.6 µM (active); in assay [7] it was 25.2 µM (active). For the same compound, the AC50 in assay [9] is 29.2 µM (active). Also, the outcome in [5], in [8] and in [10] was inactive.
For `CC(=O)OC[C@H]1O[C@@](COC(C)=O)(O[C@H]2O[C@H](COC(C)=O)[C@@H](OC(C)=O)[C@H](OC(C)=O)[C@H]2OC(C)=O)[C@@H](OC(C)=O)[C@@H]1OC(C)=O`, the outcome in [1], in assay [2], in [3], in assay [4], in [5] and in assay [6] was inactive. Further, the result in assay [7], in assay [8], in assay [9] and in assay [10] was inactive.
Turning to `Nc1cccc(N)c1`, the outcome in assay [1], in [2], in assay [3], in assay [4], in assay [5] and in assay [6] was inactive. The outcome in assay [7], in [8], in assay [9] and in assay [10] was inactive.
As to `CC/C(=C\C(=N/O)C(N)=O)C(C)[N+](=O)[O-]` (stereo not given), the outcome in [1], in assay [3], in assay [4], in assay [5], in assay [6] and in assay [7] was inactive. Further, the result in [8], in [9] and in assay [10] was inactive. The AC50 in [2] is 29.8 µM (active).
Take `Cc1ccc(S(=O)(=O)O)cc1C`: the result in [1], in assay [2], in assay [3], in [4], in assay [5] and in [6] was inactive. The result in assay [7], in assay [8], in [9] and in assay [10] was inactive.
